Screening results (PubChem)
Nrf2 inh – Nrf2 qHTS screen for inhibitors; A549 ARE-Fluc reporter, luciferase luminescence, 18-24 h; Potency, µM (series often up to 46 µM), for the others: top-dose activity change, negative = inhibition, most hits filed as inhibitors; hit rate 2.1% among 360,000; AID 504444, 2011; further: on the % scale 0 is the no-effect control and ±100 the full control effect; nearly all actives have a fitted effect of over 60% in size
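Quantitative HTS in A549 cells stably bearing an antioxidant response element-firefly luciferase construct. Inhibition of Nrf2-driven transcription was scored by luminescence after 18-24 h of compound exposure at 37 °C.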
A549 tox – Nrf2 qHTS screen for inhibitors: counterscreen for cytotoxicity | A549 ARE-Fluc cells, CellTiter-Fluor viability, 18-24 h | hit rate 0.16% among 390,000 | Potency, µM (doses to about 46 µM), for the others: top-dose activity change, negative = cytotoxicity, most hits filed as inhibitors | AID 504648, 2011; further: on the % scale 0 is the no-effect control and ±100 the full control effect
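Cytotoxicity counterscreen: CellTiter-Fluor fluorescence was measured in A549 ARE_Fluc cells after 18-24 h of compound exposure in a concentration series. The subsequent BugLite luminescent read reports ARE-luciferase activity.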
Nrf2 ARE act – qHTS of Nrf2 Activators. AID 624171, 2012. AREc32 ARE-luciferase reporter (MCF7-derived line), luminescence, 24 h. hit rate 0.31% among 410,000. Potency, µM (highest dose often 46.1 µM), for inactives: at the top dose activation, hits mostly activators; further: % of control where 0% means no effect; nearly all actives have a fitted effect of over 65% in size
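Reporter line AREc32 (ARE-Fluc), seeded overnight in OPTI-MEM with 5% FBS; compound pin-transferred, 24 hr at 37 deg C, 5% CO2; luminescent read-out.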
PINK1 modulator – A Quantitative High throughput Screen to Identify Chemical Modulators of PINK1 Expression | PINK1 immunofluorescence, high-content cytometry, 24 h | Potency, µM (doses to about 76.6 µM), for the others: top-dose activation (PINK1 increase), actives largely listed as activators | hit rate 0.2% among 410,000; active means well fitted activation curve with a large enough effect; inconclusive means small, poorly fitted or top-dose-only effect; cell line not stated here; further: % of control where 0% means no effect; nearly all actives have a fitted effect of over 65% in size
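Cells are seeded, rested 12 hours, then given compound at five concentrations or DMSO for 24 hours. After fixation, blocking and antibody staining, PINK1 amount and mitochondrial localization are scored; CCCP serves as control.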
Epigenetic derep – Quantitative High-Throughput Screen for Regulators of Epigenetic Control | Potency, µM (top dose mostly 53.9 µM), for the others: at the highest dose GFP activation, usual class: activators | murine LDR cells, GFP reporter derepression, 30 h | AID 1865, 2009 | hit rate 0.2% among 280,000; further: % of control where 0% means no effect; nearly all actives have a fitted effect of over 60% in size
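In this reporter-derepression format, murine cells bearing a silenced integrated CMV-GFP locus incubate with test compound (30 h, 37 C), then are washed and imaged; fluorescent objects of 20–120 um count as induced cells.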
Active calls of the source: *; ? = inconclusive; nt = no result shown; [ ] = dose if it differs, or a comment. Only some compounds are listed: those with a hit (about 2.4% of all), similar ones and a draw of the others. Unless noted, the call rests on the fitted dose curve; in most records, active means well fitted curve in the direction sought with a large enough effect; inconclusive means small, poorly fitted or top-dose-only effect, or another doubt; inactive means no such curve, though single readings can be large; an effect the other way counts as inactive or inconclusive. Potency means the concentration at half of the fitted maximal effect.

SMILES	Nrf2 inh	A549 tox	Nrf2 ARE act	PINK1 modulator	Epigenetic derep
Cc1ccc(Cl)cc1N1CCN(C(=O)c2ccc(CS(=O)Cc3ccc(Cl)cc3)o2)CC1 (stereo unspecified)	?	-8%	-1%	7%	nt
CC(C)(C)OC(=O)NCCCCCNC(=O)c1nc[nH]c1C(=O)NCCCCCNC(=O)OC(C)(C)C	13µM*	-27%	-4%	-1%	nt
CCC1C/C(=C\c2cc(OC)c(OC)cc2OC)C(=O)/C(=C/c2cc(OC)c(OC)cc2OC)C1 (stereo unspecified)	18µM*	?	-3%	-3%	nt
O=C(CCc1ccccc1)Nc1cccc([N+](=O)[O-])c1	23%	2%	?	-1%	2%
CCC(c1nnnn1C1CCCCC1)N(Cc1ccco1)Cc1cc2ccc(OC)cc2[nH]c1=O (stereo unspecified)	23µM*	?	2%	14%	1%
CN(C)S(=O)(=O)c1ccc(NC(=O)CSc2nc3ccccc3n2-c2ccccc2)cc1	21µM*	1%	4%	-2%	-3%
CCS(=O)(=O)c1ncc(Cl)c(C(=O)N(Cc2ccccc2)c2ccc(OC)cc2)n1	23µM*	?	?	-1%	0%
Cn1c(CCN2CCN(c3ccccn3)CC2)nc2cc(NC(=O)COc3ccccc3)ccc21	23µM*	-4%	6%	9%	nt
COCC(=O)Nc1cc(C(=O)N2CCSCC2)cc2nc(-c3ccccc3)n(C)c12	nt	nt	nt	1%	nt
O=C(Nc1sc2c(c1C(=O)NCc1ccco1)CCCC2)c1cc(=O)c2cc(Cl)ccc2o1	8%	-5%	0%	40µM*	11%
CCOC(=O)c1c(-c2ccc(F)cc2)csc1/N=C/N(C)C	16µM*	?	3%	0%	-2%
NC(=O)C(c1ccc(Cl)cc1)c1ccc(Sc2ccc(Cl)cc2)nn1 (stereo unspecified)	16µM*	-12%	3%	1%	1%
COc1ccc(COC(=O)c2cc(S(=O)(=O)N3CCCCC3)ccc2N2CCOCC2)cc1	?	-1%	0%	-1%	nt
CCn1c(/C=C/c2ccccc2F)nc2ccccc2c1=O	4%	0%	2.8µM*	4%	nt
CC1CCN(C(=O)c2ccc(Br)c(S(=O)(=O)N3CCOCC3)c2)CC1	1%	-2%	0%	1%	nt
O=[N+]([O-])c1ccc2c(c1)C=C/C2=C\c1ccccc1	nt	nt	nt	1%	nt
COc1cccc(S(=O)(=O)NCc2ccc(C(=O)Nc3cccc(Cl)c3)cc2)c1	nt	?	1%	15%	0%
Cc1nc(Nc2ccccc2F)c2oc3ccccc3c2n1	?	4%	3.2µM*	4%	nt
CCCCCn1c(=O)[nH]c2cc(C(=O)N3CCN(c4ccc(C(C)=O)cc4)CC3)ccc2c1=O	21µM*	-5%	3%	8%	nt
COc1cc2c(cc1OC)CN(C(=S)Nc1cccc(Cl)c1C)CC2	18µM*	-9%	0%	3%	3%
Cc1cccc(CNC(=O)c2cnn(-c3nccc(-c4cccs4)n3)c2C2CC2)n1	nt	nt	nt	-1%	nt
COCC1CCCN(Cc2ccc3c(c2)CN(C(=O)c2cnn(C(C)C)c2)CCO3)C1 (stereo unspecified)	nt	nt	nt	0%	nt
CCn1c(C(=O)N2CCCC(C(=O)NCCc3ccc(C)cc3)C2)cc2sccc21 (stereo unspecified)	?	-15%	-2%	nt	3%
Cc1oc(-c2ccccc2F)nc1CS(=O)(=O)CC(=O)N1CCOCC1	-13%	7%	-1%	-1%	-1%
O=C(CSc1nc2c([nH]c3ccccc32)c(=O)n1-c1ccccc1)Nc1ccccc1C(F)(F)F	nt	-1%	1%	1%	4%
SMILES	Nrf2 inh	A549 tox	Nrf2 ARE act	PINK1 modulator	Epigenetic derep
CN(C)S(=O)(=O)c1ccc(Cl)c(NC(=O)CSc2nc3c(cc2C#N)C(=O)CCC3)c1	15µM*	-12%	-1%	6%	25µM*
O=C(N/N=C/c1ccc[nH]1)c1ccc(O)cc1	-7%	-15%	0%	0%	0%
CC(=O)c1ccc(F)c(-c2cc(C)cc3c2OC(CNC(=O)c2cccnc2)C3)c1 (stereo unspecified)	nt	nt	nt	0%	nt
Cc1cccc(NCc2ccc(O)c3ncccc23)c1	?	-24%	3%	17%	12%
Cc1cc(S(=O)(=O)Nc2ccc3[nH]c(=O)sc3c2)ccc1F	nt	-1%	6%	2%	3%
COc1ccc(NC(=O)c2c(Nc3ccccc3)sc(C(=O)c3ccc(F)cc3)c2N)cc1	?	-17%	10%	?	-3%
COc1ccc(OC)c(S(=O)(=O)N2CCN(Cc3ccccc3)CC2)c1	3%	2%	0%	1%	nt
Cc1ccc(-c2nc3cc(Cl)ccc3o2)cc1NC(=O)COc1ccccc1C	nt	nt	nt	3%	nt
COc1ccc2[nH]c3c(c2c1)CCN1C(=O)C(CC(=O)NCc2ccco2)C[C@H](C(=O)N2CCCCC2)[C@@]31CCc1ccccc1 (stereo partly specified)	23µM*	-26%	-1%	2%	nt
Cc1nc(Nc2nc3ccccc3o2)nc2c1CCCC2	?	-2%	nt	nt	nt
CCCCCCc1cc2cc(C(=O)Nc3ccc(OC)cc3)c(=O)oc2cc1O	2%	-2%	3%	40µM*	-1%
O=C(CCSc1nc(-c2ccco2)cc(C(F)(F)F)n1)Nc1cccc(O)c1	5%	3%	1%	1%	-2%
S=c1[nH]nc(-c2ccccc2)n1/N=C/C=C/c1ccco1	-7%	-2%	?	3%	-1%
C=Cc1cccc(NC(=O)c2ccc(NC(=O)c3ccco3)cc2)c1	10µM*	0%	1%	1%	nt
Cc1c(Cl)cccc1NC(=O)COC(=O)c1c2c(nc3ccccc13)CCN(Cc1ccccc1)C2	21µM*	?	0%	-2%	1%
NC(=O)c1ccsc1NC(=O)COC(=O)Cc1cccc2ccccc12	4.1µM*	-17%	1%	3%	-1%
O=C(Nc1ccccc1)c1cc(S(=O)(=O)NCc2ccncc2)ccc1Cl	18µM*	-4%	0%	-1%	nt
NCCN(Cc1ccc(Cl)c(Cl)c1)c1ccc(Br)cn1	19%	7%	nt	3%	nt
COc1cc2c(c(OC)c1OC)C(=O)C(=Cc1ccccc1)O2	?	6%	16µM*	-1%	nt
CCOc1ccc(S(=O)(=O)Nc2ccc3c(c2)n(C)c(=O)n3C)cc1	16µM*	2%	5%	2%	nt
O=C(NCCc1nnc2n1CCN(Cc1ccc3c(c1)CCO3)CC2)c1ccco1	nt	nt	nt	1%	nt
O=S(=O)(c1ccccc1Br)N(Cc1ccccc1)Cc1ccco1	-25%	-1%	nt	nt	nt
COCCC1CCCCN1Cc1nc(N2CCCC2)c2cc(OC)c(OC)cc2n1 (stereo unspecified)	nt	nt	nt	2%	nt
COc1cc(-c2ccc(Cl)cn2)cc2c1OCCN(S(=O)(=O)C[C@]13CC[C@H](CC1=O)C3(C)C)C2	nt	nt	nt	-1%	nt
Cc1c(C(=O)NCCc2cccnc2)cnn1-c1ncc2c(n1)-c1ccccc1CC2	nt	nt	nt	1%	nt
O=C(Nc1ccc(F)cc1)Nc1nnc(-c2ccncc2)s1	?	-11%	0%	3%[38.3 µM]	-1%
